According to the supplement of paper PMC9694430:

Experiments:
Experiment in all cases: thermal shift delta Tm vs DMSO control; higher = stronger stabilization (binding)
Settings in all cases: 12.5 µM; protein concentration 2 µM
LOC_OS02G45750-cb003 = system: LOC_OS02G45750-cb003
Method in brief: (§1)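 Heating from 25°C to 95°C at 0.05°C/s, fluorescence was recorded for 19.5 μl wells of 2 μM E. coli-expressed, purified rice kinase domain in 100 mM potassium phosphate pH 7.5, 150 mM NaCl, 10% glycerol and 5 × SYPRO Orange with compound in DMSO. Boltzmann fits gave melting temperatures for this differential scanning fluorimetry assay. The shift reported is the mean of three replicates against the DMSO-only protein.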

LOC_OS02G54510-cb004 = system: LOC_OS02G54510-cb004
Method in brief: as §1

LOC_OS03G04050-cb001 = system: LOC_OS03G04050-cb001
Method in brief: as §1

LOC_OS03G12390-cb001 = system: LOC_OS03G12390-cb001
Method in brief: as §1

LOC_OS03G27990-cb004 = system: LOC_OS03G27990-cb004
Method in brief: as §1

LOC_OS03G50450-cb001 = system: LOC_OS03G50450-cb001
Method in brief: as §1

LOC_OS03G50810-cb003 = system: LOC_OS03G50810-cb003
Method in brief: as §1

LOC_OS04G35114-cb001 = system: LOC_OS04G35114-cb001
Method in brief: as §1

LOC_OS04G38480-cb003 = system: T1, LOC_OS04G38480-cb003
T1 sequence (whole entry): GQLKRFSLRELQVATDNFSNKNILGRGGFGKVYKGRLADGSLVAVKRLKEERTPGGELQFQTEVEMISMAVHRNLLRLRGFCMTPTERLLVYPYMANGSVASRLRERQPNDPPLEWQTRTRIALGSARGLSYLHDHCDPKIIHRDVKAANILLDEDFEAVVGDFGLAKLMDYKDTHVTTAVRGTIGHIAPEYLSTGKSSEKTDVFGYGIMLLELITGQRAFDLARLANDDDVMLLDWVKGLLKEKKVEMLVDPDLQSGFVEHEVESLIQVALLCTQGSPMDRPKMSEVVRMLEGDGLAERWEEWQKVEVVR
Method in brief: as §1

LOC_OS04G41100-cb001 = system: T2, LOC_OS04G41100-cb001
T2 sequence (whole entry): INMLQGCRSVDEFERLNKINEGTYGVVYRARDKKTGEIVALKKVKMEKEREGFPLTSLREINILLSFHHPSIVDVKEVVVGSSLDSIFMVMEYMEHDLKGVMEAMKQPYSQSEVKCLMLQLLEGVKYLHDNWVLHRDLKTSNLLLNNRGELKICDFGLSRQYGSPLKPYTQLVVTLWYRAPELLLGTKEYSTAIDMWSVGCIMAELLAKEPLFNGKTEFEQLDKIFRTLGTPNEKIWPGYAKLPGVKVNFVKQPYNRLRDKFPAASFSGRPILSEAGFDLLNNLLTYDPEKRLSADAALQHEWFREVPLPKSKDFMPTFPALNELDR
Method in brief: as §1

LOC_OS04G57630-cb004 = system: LOC_OS04G57630-cb004
Method in brief: as §1

LOC_OS05G07850-cb002 = system: LOC_OS05G07850-cb002
Method in brief: as §1

LOC_OS05G16824-cb004 = system: LOC_OS05G16824-cb004
Method in brief: as §1

LOC_OS05G28520-cb001 = system: LOC_OS05G28520-cb001
Method in brief: as §1

LOC_OS05G30820-cb001 = system: LOC_OS05G30820-cb001
Method in brief: as §1

LOC_OS05G43570-cb004 = system: LOC_OS05G43570-cb004
Method in brief: as §1

LOC_OS06G16330-cb003 = system: LOC_OS06G16330-cb003
Sequence of LOC_OS06G16330-cb003 (as listed by the source): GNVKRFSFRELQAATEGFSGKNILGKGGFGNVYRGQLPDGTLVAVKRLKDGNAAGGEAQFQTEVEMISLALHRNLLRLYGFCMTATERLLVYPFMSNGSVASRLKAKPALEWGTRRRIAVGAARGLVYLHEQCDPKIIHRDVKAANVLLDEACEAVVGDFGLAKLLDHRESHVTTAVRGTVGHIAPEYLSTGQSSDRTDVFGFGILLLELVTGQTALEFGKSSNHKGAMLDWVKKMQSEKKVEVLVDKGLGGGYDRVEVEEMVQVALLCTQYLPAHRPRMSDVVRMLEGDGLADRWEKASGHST
Method in brief: as §1

LOC_OS06G22820-cb001 = system: T3, LOC_OS06G22820-cb001
T3 sequence (whole entry): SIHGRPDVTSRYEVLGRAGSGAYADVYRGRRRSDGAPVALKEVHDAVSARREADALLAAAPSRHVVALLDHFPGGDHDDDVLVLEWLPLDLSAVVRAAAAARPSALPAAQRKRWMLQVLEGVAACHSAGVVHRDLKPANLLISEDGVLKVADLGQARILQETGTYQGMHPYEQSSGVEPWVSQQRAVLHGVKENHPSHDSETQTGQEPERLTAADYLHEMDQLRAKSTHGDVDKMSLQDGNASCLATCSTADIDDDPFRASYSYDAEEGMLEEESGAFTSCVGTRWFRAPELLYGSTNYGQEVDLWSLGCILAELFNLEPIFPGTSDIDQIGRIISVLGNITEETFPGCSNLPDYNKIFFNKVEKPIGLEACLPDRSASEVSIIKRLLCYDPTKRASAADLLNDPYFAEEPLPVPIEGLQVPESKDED
Method in brief: as §1

LOC_OS07G06570-cb004 = system: LOC_OS07G06570-cb004
Method in brief: as §1

LOC_OS07G07230-cb001 = system: LOC_OS07G07230-cb001
Method in brief: as §1
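Further: purified Escherichia coli-expressed rice kinase domain construct.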

Structure (SMILES) | thermal shift delta Tm (LOC_OS02G45750-cb003) [°C] | thermal shift delta Tm (LOC_OS02G54510-cb004) [°C] | thermal shift delta Tm (LOC_OS03G04050-cb001) [°C] | thermal shift delta Tm (LOC_OS03G12390-cb001) [°C] | thermal shift delta Tm (LOC_OS03G27990-cb004) [°C] | thermal shift delta Tm (LOC_OS03G50450-cb001) [°C] | thermal shift delta Tm (LOC_OS03G50810-cb003) [°C] | thermal shift delta Tm (LOC_OS04G35114-cb001) [°C] | thermal shift delta Tm (LOC_OS04G38480-cb003) [°C] | thermal shift delta Tm (LOC_OS04G41100-cb001) [°C] | thermal shift delta Tm (LOC_OS04G57630-cb004) [°C] | thermal shift delta Tm (LOC_OS05G07850-cb002) [°C] | thermal shift delta Tm (LOC_OS05G16824-cb004) [°C] | thermal shift delta Tm (LOC_OS05G28520-cb001) [°C] | thermal shift delta Tm (LOC_OS05G30820-cb001) [°C] | thermal shift delta Tm (LOC_OS05G43570-cb004) [°C] | thermal shift delta Tm (LOC_OS06G16330-cb003) [°C] | thermal shift delta Tm (LOC_OS06G22820-cb001) [°C] | thermal shift delta Tm (LOC_OS07G06570-cb004) [°C] | thermal shift delta Tm (LOC_OS07G07230-cb001) [°C]
CCCCCCCCCCCCc1ccc(S(=O)(=O)Nc2nncs2)cc1 | -1.65 | -0.17 | 0.7 | -0.22 | 0.29 | -0.07 | -0.06 | 0.41 | 0.58 | 0.45 | -0.02 | 0.11 | -2.07 | 0.11 | 0.45 | 0.64 | 0.11 | 0.75 | 1.23 | 0.24
Cc1cc([C@@H](C)Nc2ccccc2C(=O)O)c2nc(N3CCOCC3)cc(=O)n2c1 | 0.61 | 0.49 | 0.29 | 0.3 | 0.29 | 0.63 | 0.56 | 0.73 | 0.55 | 0.37 | 0.31 | -0.01 | -0.08 | 0.3 | 0.51 | 0.63 | -0.44 | 0.63 | 1.04 | -0.17
CCn1c(=O)c(-c2ccc(Cl)cc2Cl)cc2cnc(Nc3ccc(N4CCNCC4)c(F)c3)nc21 | 10.1 | 8.42 | -0.88 | 4.85 | 10.7 | 0.54 | 6.99 | 11 | 3.17 | 2.82 | 4.17 | 10.6 | 6 | 2.8 | 0.68 | 0.35 | 6.75 | 0.87 | 1.3 | 4.1
COc1cc2ncnc(Nc3ccc(F)c(Cl)c3)c2cc1NC(=O)/C=C/CN1CCCCC1 | 1.69 | 0.71 | 1.08 | 0.21 | 1.04 | 1.79 | 0.95 | 1.15 | 1.53 | 0.71 | 0.99 | 0.3 | -1.53 | 1.09 | 0.67 | 1.72 | 0.01 | 1.31 | 1.37 | 0.21
CCN(CC)CCNC(=O)c1c(C)[nH]c(/C=C2\C(=O)Nc3ccc(F)cc32)c1C [Sunitinib Malate] | 12.4 | 0.41 | 0.23 | 7.66 | 6.23 | 2.74 | 6.79 | 10.1 | 2.16 | 0.97 | 4.24 | 8.46 | 13.1 | 1.41 | 0.86 | 0.2 | 7.74 | 0.19 | 0.48 | 0.56
O=C(Nc1cccc(C(F)(F)F)c1)c1cccc2cc(Oc3cc(CO)ncn3)ccc12 | 0.82 | 0.52 | 0.59 | -0.09 | 0.52 | 0.11 | 0.03 | 0.55 | 1.4 | 0.37 | 0.45 | -0.21 | -4.53 | 0.52 | 0.8 | 0.31 | -0.18 | 0.78 | 0.98 | 0.86
CCCCCCCCCCCCCCCCOP(=O)([O-])OCC[N+](C)(C)C [Miltefosine] | -1.69 | -3.98 | -6.02 | -3.65 | -2.36 | -1.33 | -3.31 | -3.53 | -0.41 | -0.66 | -0.37 | -1.01 | -3.83 | -3.02 | -0.84 | -1.92 | -5.12 | -0.23 | -2.61 | -2.12
Cn1cc(-c2cnn3c(N)c(Br)c([C@@H]4CCCNC4)nc23)cn1 | 2.88 | 0.55 | 0.3 | 0.78 | 0.85 | 0.38 | 1.12 | 1.17 | 2.62 | 0.97 | 0.1 | 6.22 | 4.78 | 0.02 | 0.27 | 0.29 | 7.12 | 0.34 | 0.75 | 0.55
COc1ccc(CNC(=O)Nc2ncc([N+](=O)[O-])s2)cc1 | 0.37 | -0.05 | 0.67 | 0.15 | 0.48 | 0.41 | 0.22 | 0.93 | 1.93 | 0.59 | -0.18 | -0.24 | 0.88 | 1.04 | 0.63 | 0.59 | 0.38 | 0.52 | 0.68 | 0.25
Cc1ccccc1CN1C2=NCCN2C(=O)C2=C1CCN(Cc1ccccc1)C2 [TIC10 Analogue] | -0.1 | 0.13 | 0.49 | -0.16 | 0.09 | 0.31 | 0.21 | 0.79 | 0.2 | 0.45 | -0.16 | -0.89 | -2.52 | 0.56 | 0.36 | 0.33 | -0.41 | 0.74 | 1.19 | 0.09
CS(=O)(=O)CCNCc1ccc(-c2ccc3ncnc(Nc4ccc(OCc5cccc(F)c5)c(Cl)c4)c3c2)o1 | -0.27 | 0.18 | 0.24 | 0.39 | 0.11 | 0.01 | 0.17 | 0.48 | 0.99 | 0.27 | -0.1 | 1.34 | -0.68 | 0.97 | 0.44 | 0.61 | -0.63 | 1.04 | 0.83 | 0.48
COc1ccc(C(=O)Nc2sc3c(c2C(N)=O)CCCC3)cc1OC | 3.21 | 0.13 | 0.38 | 0.22 | 0.12 | 0.38 | 1.2 | 3.8 | 3.31 | 0.28 | 0.24 | 5.8 | -1.08 | 0.65 | 0.5 | 0.59 | 5.12 | 0.46 | 1.73 | 0.5
